Measured values published in PubChem BioAssay.

Experiment: probe aNog binding to arrayed compounds – biochemical, biotinylated probe, 635/667 nm fluorescence, primary screen (AID 1115);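 note: probe is biotinylated aNog protein used at 0.15 µg/mL for 1 h at 4 C; z-score combines 667 nm fluorescence of each spot with its signal to noise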
Conditions: small-molecule microarray, higher = more signal

Compound | composite z-score
CO[C@H]1COC(=O)[C@@H](C)COC(=O)[C@H](Cc2ccccc2)NC(=O)CC=C[C@H]1C | -0.454
C=CCC(OC(C)=O)[C@@H]1[C@@H](N(Cc2cccc3ccccc23)C(=O)c2ccc(C)cc2)c2cc(OCCCO)ccc2N1C(=O)c1ccc(-c2ccccc2)cc1 (stereo partly specified) | -0.241
CC(C)[C@H]1NC(=O)[C@@]23C(=O)N[C@@H](Cc4ccccc4)C2[C@H](C)[C@@]2(C)O[C@H]2C3/C=C/C/C=C\CNC(=O)[C@H](C)NC1=O (stereo partly specified) | -0.32
CO[C@H]1COC(=O)[C@@H](Cc2ccccc2)NC(=O)[C@@H](C)COC(=O)CC=C[C@@H]1C | -0.234
CN1CCC(CCCO)=CC1C1CC1 (stereo unspecified) | -0.473
CC(C)[Si]1(C(C)C)OCc2cc(C3CC3)nc(-c3ccccc3)c21 | -0.0841
O=C1c2ccccc2[C@](Cc2ccccc2I)(C(=O)O)[C@H](c2ccc(CO)cc2)N1C1CCCCC1 | 0.213
C[C@@H]1NC(=O)CC=C[C@@H](C)[C@@H]2C=C[C@H](O)[C@@H](COC(=O)[C@H](C)NC(=O)CC=C[C@@H](C)[C@@H]3C=C[C@H](O)[C@@H](COC1=O)O3)O2 | -0.134
C=CCc1cccc([C@@H]2[C@@H](C)CC[C@H]3C(=O)N4[C@H](c5cccc(CC=C)c5)[C@@H](C)CC[C@H]4C(=O)N23)c1 | -0.216
C=CC[C@@]12N=C(c3ccc(OCCCO)cc3)O[C@@H]1c1ccccc1CN(Cc1ccccc1)C2=O | 0.87
COc1ccc([C@H]2C[C@H]3C(Br)=C[C@]2(OC)C(=O)[C@]32CO2)cc1 | -0.176
C=CCOC(=O)[C@@H]1[C@H]2C(=O)O[C@H](c3ccccc3)[C@H](c3ccccc3)N2[C@H](c2ccc(OCCOC(=O)[C@H]3C[C@H]4C(=O)N5CCC[C@H]5C(=O)N4[C@H]3c3ccc(O)cc3)cc2)[C@@]12C(=O)Nc1ccccc12 | 0.305
CC(=O)NCCCC[C@@H]1NC(=O)[C@@H]2C[C@H](C(=O)NCc3ccc(F)cc3)[C@H](c3cccc(OCCO)c3)N2C1=O | -0.183
O=C(CS)NCCCCCNC(=O)[C@H]1C[C@H]2C(=O)N3CCC[C@H]3C(=O)N2[C@H]1c1ccc(O)cc1 | -0.0207
C=C(COC)/C(=C/C[C@H](OC(C)=O)c1ccc(OCCO)cc1)c1cnc2ccccc2c1 | 0.0107
COc1cc([C@@H]2N[C@H](C(=O)O)Cc3c2[nH]c2ccccc32)cc(OC)c1OC | 0.0374
C=CC[C@@]1(C(=O)N2CCOCC2)N=C(c2ccc(OCCCO)cc2)O[C@@H]1c1ccccc1 | 0.34
COCCOC(=O)N1C(=O)[C@@]2(c3cc(C#CC4=CCCCC4)ccc31)[C@H](c1ccc(O)cc1)N1[C@H](c3ccccc3)[C@H](c3ccccc3)OC(=O)[C@H]1[C@@H]2C(=O)N1CCCCCCC1 | 0.512

Compound | composite z-score
COCCOC(=O)N1C(=O)[C@@]2(c3cc(C#CC4=CCCCC4)ccc31)[C@H](C(=O)NC[C@H](O)c1ccccc1)[C@H]1C(=O)O[C@H](c3ccccc3)[C@H](c3ccccc3)N1[C@@H]2c1ccccc1OCCO | 0.216
C=CC[C@]1(C(=O)NCC(O)CO)N=C(c2ccc(OCCCO)cc2)O[C@H]1c1ccccc1 (stereo partly specified) | 0.402
C=CCC(OC(C)=O)[C@@H]1[C@@H](N(Cc2cc3ccccc3o2)C(=O)c2ccc(C)cc2)c2cc(OCCCO)ccc2N1C(=O)c1ccc2ccccc2n1 (stereo partly specified) | 0.421
CC(C)NC(=O)[C@@]1(Cc2ccccc2I)c2ccccc2C(=O)N(C2CCCCC2)[C@H]1c1ccc(CO)cc1 | 0.982
C=C[C@H](OC)[C@@H](OC(=O)Nc1ccc(SC)cc1)c1ccc(OC)c(O)c1 | -0.15
CCc1cccc(NC(=O)O[C@H]2[C@H](OC(=O)Nc3ccccc3)[C@@H](OC(=O)Nc3ccccc3)[C@@H](OC)O[C@@H]2CO)c1 | 1.34
COCCOC(=O)N1C(=O)[C@@]2(c3cc(C#CCC(C(=O)OC)C(=O)OC)ccc31)[C@H](C(=O)N1CCN(c3ncccn3)CC1)[C@H]1C(=O)O[C@H](c3ccccc3)[C@H](c3ccccc3)N1[C@@H]2c1ccc(O)cc1 | 0.0574
COc1ccc(-c2cc3c(c(-c4ccccc4)n2)[Si](C(C)C)(C(C)C)O[C@H]3c2ccccc2)cn1 | -0.216
CCC(=O)[C@]12O[C@@]3([C@@H]4C(=O)OCC[C@@H]41)N(Cc1ccccc1)C(C)=C(C(=O)OC)[C@@H](c1ccccc1)N3C2=O | -0.196
CO[C@@H]1COC(=O)[C@H](C)NC(=O)CC=C[C@@H](C)[C@H](NS(=O)(=O)c2ccc(C)cc2)COC(=O)CC=C[C@@H]1C | -0.246
CC(=O)Nc1ccc([C@H]2[C@H](C)CC[C@H]3C(=O)N4[C@@H](CC[C@@H](C)[C@@H]4c4ccc(NC(C)=O)cc4)C(=O)N32)cc1 | 0.33
C=CCN(C(=O)C1N(c2ccc(CCO)cc2)C(=O)C2C(C(=O)O)C3C=CC21O3)C(C)(C)C (stereo unspecified) | -0.219
CO[C@H]1COC(=O)[C@H](C)NC(=O)CC=C[C@@H](C)[C@H](NS(=O)(=O)c2ccc(C)cc2)COC(=O)[C@@H](OCc2ccccc2)C=C[C@@H]1C | -0.173
COCCCNC(=O)[C@@]1(Sc2ccc(C)cc2)CC(=O)N(Cc2cc(C(F)(F)F)cc(C(F)(F)F)c2)[C@@H]1c1ccc(CO)cc1I | 0.942
CO[C@H]1COC(=O)CC=C[C@H](C)[C@@H](OC)COC(=O)[C@H](Cc2ccccc2)NC(=O)CC=C[C@@H]1C | -0.537
COCCOC(=O)N1C(=O)[C@@]2(c3cc(C#CCCO)ccc31)[C@H](C(=O)N1CCCCCCC1)[C@H]1C(=O)O[C@H](c3ccccc3)[C@H](c3ccccc3)N1[C@@H]2c1ccc(O)cc1 | 0.916
Cc1ccc(N2C(=O)c3ccccc3[C@@H](C(=O)NCc3ccccc3)[C@@H]2c2ccc(CO)cc2)nc1 | -0.361
O=C1C2C=CC(C(O)C(c3ccccc3)c3ccccc3)N(Nc3ccc([N+](=O)[O-])cc3)C2C(=O)N1c1ccccc1 (stereo unspecified) | 0.676
